According to PubChem BioAssay:
Calls of active or inactive are those of the source. Unless noted, how the calls were made is not given here.

Legend:
[1] = A549 cell viability effects, profiling panel, calcein-AM fluorescence, 48 h, basal (AID 1162); details: higher = more signal; further: test concentration not given here
[2] = adipocyte viability effects, profiling panel, cell-based, 3T3-L1 adipocytes, calcein-AM fluorescence, 48 h, basal (AID 1163); details: 3T3-L1 adipocytes viability, higher = more signal; further: test concentration not given here
[3] = HepG2 cell viability effects, profiling panel, calcein-AM fluorescence, 48 h, basal (AID 1164); details: higher = more signal; further: test concentration not given here
[4] = MM1S cell viability effects, profiling panel, calcein-AM fluorescence, 48 h, basal (AID 1165); details: higher = more signal;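 further: viability of MM1S multiple myeloma cells under basal unstimulated conditions; test concentration not given here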
[5] = basal RPMI8226 viability, no added stimulus, profiling panel, cell-based, calcein-AM fluorescence, 48 h, PK04 Diversity Set (AID 1166); details: RPMI8226 myeloma viability, higher = more signal;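 further: cells grown under basal conditions without added stimulus; test concentration not given here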
[6] = basal HepG2 mitochondrial membrane potential changes, profiling panel, cell-based, JC-1 fluorescence, 24 h, 100 nL compound (AID 1167); details: higher = more signal; further: test concentration not given here
[7] = basal 3T3-L1 adipocyte mitochondrial potential changes, profiling panel, cell-based, JC-1 fluorescence, 3T3-L1 adipocytes, 24 h, 100 nL compound (AID 1168); details: JC-1 mitochondrial fluorescence, higher = more signal, called active from +8 up or from −8 down; further: test concentration not given here
[8] = basal RPMI8226 mitochondrial membrane potential changes, profiling panel, cell-based, JC-1 fluorescence, 24 h, 100 nL compound (AID 1169); details: RPMI8226 myeloma, JC-1 mitochondrial potential fluorescence, higher = more signal; further: test concentration not given here
[9] = basal MM1S mitochondrial membrane potential changes, profiling panel, cell-based, JC-1 fluorescence, 24 h, 100 nL compound (AID 1170); details: higher = more signal; further: test concentration not given here
[10] = A549 lung cancer cell viability effects, profiling panel, resazurin fluorescence, 24 h, PK04 Diversity Set (AID 1171); details: higher = more signal, called active from +8 up or from −8 down; further: test concentration not given here
[11] = HepG2 liver cancer cell viability effects, profiling panel, resazurin fluorescence, 24 h, PK04 Diversity Set (AID 1172); details: higher = more signal; further: test concentration not given here
[12] = basal S. cerevisiae growth modulation, no modifier, primary screen, OD600, strain BY4716, 24 h, basal condition (AID 1173); details: OD600, 24 h, higher = more signal, called active from +8 up or from −8 down
[13] = MM1S myeloma cell viability, profiling panel, resazurin fluorescence, basal, 24 h, PK04 Diversity Set (AID 1174); details: higher = more signal, called active from +8 up or from −8 down;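 further: MM1S multiple myeloma cell line; test concentration not given here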
[14] = molecular target: Dihydroorotate dehydrogenase (quinone), mitochondrial (Plasmodium falciparum (isolate 3D7)) (UniProt Q08210); assay: PfDHODH enzyme inhibitors, primary screen, biochemical, C-terminal His tag, absorbance 600 nm (AID 1175); details: DCIP absorbance 600 nm, higher = more signal, called active from +8 up or from −8 down;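 further: recombinant parasite enzyme with a five histidine tag at its C terminus; test concentration not given here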
[15] = P. aeruginosa biofilm formation inhibitors, primary screen, strain PAO1, LB-PBS medium, absorbance 600 nm (AID 1176); further: test concentration not given here; details: P. aeruginosa PAO1 growth/biofilm, A600, 12 h; higher = more signal
[16] = S. cerevisiae RM11-1a growth modifiers, primary screen, strain RM11-1a, OD600, basal, 24 h (AID 1177); details: OD600, 24 h, higher = more signal, called active from +8 up or from −8 down;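 further: cultures grown under basal conditions with no added stressor; test concentration not given here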
[17] = E. coli acrAB mutant growth effects, primary screen, E. coli filamentation inducers, strain DRC39, OD650, 24 h (AID 1178); details: higher = more signal, called active from +8 up or from −8 down;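 further: growth measured as culture turbidity by optical density at 650 nm; test concentration not given here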
[18] = E. coli acrAB mutant growth effects, primary screen, E. coli filamentation inducers, strain DRC39, OD650, 48 h (AID 1179);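 further: screen aims at cell division blockers that make cells filament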; details: E. coli DRC39 delta-acrAB growth, higher = more signal, called active from +8 up or from −8 down
[19] = RPMI8226 myeloma cell viability, profiling panel, resazurin fluorescence, basal, 24 h, PK04 Diversity Set (AID 1180); details: higher = more signal;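 further: RPMI8826 multiple myeloma cell line at 5000 cells per well; test concentration not given here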
[20] = molecular target: E3 ubiquitin-protein ligase XIAP (Homo sapiens) (UniProt P98170); assay: XIAP binders, primary screen, biophysical, small-molecule microarray, fluorescence 635 nm (AID 1181); details: small-molecule microarray binding, higher = more signal;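 further: score merges 667 nm emission and signal to noise over triplicate slides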
Chain of E3 ubiquitin-protein ligase XIAP (Homo sapiens) (P98170 whole entry, looked up): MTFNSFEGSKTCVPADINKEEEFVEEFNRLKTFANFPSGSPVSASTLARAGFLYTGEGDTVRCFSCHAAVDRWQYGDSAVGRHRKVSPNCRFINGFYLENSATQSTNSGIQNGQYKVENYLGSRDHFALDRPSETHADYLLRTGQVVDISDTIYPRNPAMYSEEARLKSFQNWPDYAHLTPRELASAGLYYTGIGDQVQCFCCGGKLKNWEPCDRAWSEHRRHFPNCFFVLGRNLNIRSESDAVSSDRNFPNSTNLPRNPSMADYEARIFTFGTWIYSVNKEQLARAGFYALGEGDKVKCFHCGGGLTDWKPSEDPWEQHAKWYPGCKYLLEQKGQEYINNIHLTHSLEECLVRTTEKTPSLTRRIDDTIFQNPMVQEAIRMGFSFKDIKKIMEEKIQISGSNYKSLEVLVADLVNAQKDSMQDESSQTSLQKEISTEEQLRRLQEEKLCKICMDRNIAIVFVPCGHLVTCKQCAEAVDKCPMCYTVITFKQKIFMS

Chain of Dihydroorotate dehydrogenase (quinone), mitochondrial (Plasmodium falciparum (isolate 3D7)) (Q08210 whole entry, looked up): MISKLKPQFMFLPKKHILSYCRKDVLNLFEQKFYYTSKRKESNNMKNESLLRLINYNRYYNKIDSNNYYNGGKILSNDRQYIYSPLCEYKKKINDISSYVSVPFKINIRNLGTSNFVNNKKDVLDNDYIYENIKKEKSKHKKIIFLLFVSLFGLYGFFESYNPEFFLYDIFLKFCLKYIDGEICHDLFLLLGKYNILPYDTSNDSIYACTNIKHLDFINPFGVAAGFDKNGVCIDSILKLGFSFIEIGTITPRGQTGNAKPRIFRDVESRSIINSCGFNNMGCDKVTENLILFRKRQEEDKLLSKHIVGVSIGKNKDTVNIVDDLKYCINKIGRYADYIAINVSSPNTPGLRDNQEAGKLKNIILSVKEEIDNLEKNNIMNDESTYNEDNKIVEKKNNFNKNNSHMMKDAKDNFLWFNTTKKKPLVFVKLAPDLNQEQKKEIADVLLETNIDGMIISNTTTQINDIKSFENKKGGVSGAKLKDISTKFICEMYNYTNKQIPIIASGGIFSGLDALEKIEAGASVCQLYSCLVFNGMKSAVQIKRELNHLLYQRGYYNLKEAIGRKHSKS

SMILES | z-score [1] | z-score [2] | z-score [3] | z-score [4] | z-score [5] | z-score [6] | z-score [7] | z-score [8] | z-score [9] | z-score [10] | z-score [11] | z-score [12] | z-score [13] | composite z-score [14] | z-score [15] | z-score [16] | z-score [17] | z-score [18] | z-score [19] | composite z-score [20]
Cc1cc(C)cc(N2C(=O)CSC2c2cccc([N+](=O)[O-])c2)c1 (stereo not given) | 0.377 | -0.28 | 0.0887 | 1.22 | 0.699 | 1.43 | 0.786 (inactive) | -0.445 | -0.541 | -0.661 (inactive) | -0.654 | -0.899 (inactive) | -1.81 (inactive) | -1.39 (inactive) | -0.242 (inactive) | 0.265 (inactive) | 0.837 (inactive) | 0.384 (inactive) | -0.341 | 0.0808
C=CCN1Cc2ccccc2[C@H]2OC(c3ccc(OCCCO)cc3)=N[C@@]2(CC=C)C1=O | -0.391 | 0.659 | -0.121 | -1.7 | -2.4 | 2.11 | 0.661 (inactive) | -0.807 | -1.01 | -1.18 (inactive) | -0.594 | -0.926 (inactive) | -1.72 (inactive) | -0.116 (inactive) | 0.507 (inactive) | 1.18 (inactive) | 0.36 (inactive) | 1.09 (inactive) | -1.8 | 0.069
COc1ccc([Si](C)(C)[C@@H]2[C@@H](CCn3cc([C@H](O)c4ccccc4)nn3)O[C@]3(C(=O)N(Cc4ccc(N5CCC5=O)cc4)c4ccccc43)[C@H]2C)cc1 | 0.388 | 1.05 | 0.944 | 0.738 | -0.23 | 1.63 | 1.9 (inactive) | -0.0445 | -0.855 | 0.668 (inactive) | 0.606 | 0.204 (inactive) | -0.189 (inactive) | -0.102 (inactive) | 1.36 (inactive) | 2.06 (inactive) | 1.57 (inactive) | 1.18 (inactive) | 1.1 | -0.239
O=C1OCCC/C=C\[C@H]2OC34C=CCN(CCN5CCOCC5)C(=O)[C@H]3N(CCCCCCO)C(=O)[C@@H]4C12 (stereo not given in full) | 0.26 | 1.3 | 1.18 | 1.54 | 0.279 | 0.538 | 0.587 (inactive) | 0.0622 | -0.955 | -0.168 (inactive) | 0.287 | -0.549 (inactive) | 0.828 (inactive) | -1.38 (inactive) | 0.0251 (inactive) | -1.06 (inactive) | 0.251 (inactive) | 0.547 (inactive) | 0.56 | 0.122
CC(C)N1CC=CC23O[C@@H]4C=CCOC(=O)[C@@H]4[C@H]2C(=O)N(CCCO)[C@@H]3C1=O (stereo not given in full) | 0.555 | 2.67 | -1.01 | 0.34 | -0.258 | -0.4 | 0.253 (inactive) | 0.354 | -1.5 | 0.108 (inactive) | -0.128 | -1.91 (inactive) | 1.34 (inactive) | -0.201 (inactive) | 0.248 (inactive) | -1.68 (inactive) | -0.135 (inactive) | 0.2 (inactive) | 0.939 | 0.29
OCC1CC(c2ccccc2)=NO1 (stereo not given) | 0.71 | 0.311 | -0.0218 | 0.554 | -0.676 | 0.883 | -0.765 (inactive) | 0.527 | -0.201 | 0.281 (inactive) | -0.107 | -1.09 (inactive) | -0.85 (inactive) | -0.17 (inactive) | -0.201 (inactive) | 0.309 (inactive) | -0.075 (inactive) | 0.194 (inactive) | 0.886 | -0.158
Cc1ccc(S[C@]2(C(=O)O)CC(=O)N(Cc3cc(C(F)(F)F)cc(C(F)(F)F)c3)[C@@H]2c2ccc(CO)cc2)cc1 | -0.192 | -0.228 | -0.618 | -0.424 | -0.82 | -0.555 | -0.717 (inactive) | 0.83 | -0.694 | -0.0055 (inactive) | -0.403 | -0.54 (inactive) | -0.543 (inactive) | -0.254 (inactive) | 0.761 (inactive) | 0.988 (inactive) | -0.296 (inactive) | -0.526 (inactive) | -0.278 | -0.053
CC(C)(C)N1CC=CC23O[C@@H]4C=CCCOC(=O)C4[C@H]2C(=O)N(CCO)[C@@H]3C1=O (stereo not given in full) | -0.708 | -0.358 | -0.811 | 0.18 | 0.608 | -0.405 | -1.46 (inactive) | 0.168 | -0.132 | -0.693 (inactive) | 0.388 | 0.0947 (inactive) | -0.512 (inactive) | 0.427 (inactive) | 0.345 (inactive) | 0.451 (inactive) | -1.02 (inactive) | -1.05 (inactive) | -1.13 | 0.072
C[C@@H]1NC(=O)[C@@]23C(=O)N[C@@H](Cc4ccccc4)C2[C@H](C)[C@@]2(C)O[C@H]2C3/C=C/C/C=C\CNC(=O)[C@@H]2CCCN2C1=O (stereo not given in full) | -0.143 | 0.389 | -0.0552 | 0.37 | -0.0448 | -0.175 | 1.19 (inactive) | 0.632 | -0.0219 | 0.247 (inactive) | -0.289 | -0.963 (inactive) | -0.737 (inactive) | -0.972 (inactive) | 1.28 (inactive) | -0.142 (inactive) | -0.4 (inactive) | -0.188 (inactive) | -0.0461 | -0.102
O=C1O[C@H](c2ccccc2)[C@H](c2ccccc2)N2[C@H]1[C@@H](C(=O)NC[C@H](O)c1ccccc1)[C@]1(C(=O)Nc3ccc(C#CCCO)cc31)[C@H]2c1ccc(OCCO)cc1 | 1.12 | 1.25 | 1.49 | -0.156 | 0.868 | -0.274 | -0.0786 (inactive) | -0.165 | -0.389 | -0.0659 (inactive) | -0.468 | 1.62 (inactive) | -0.0793 (inactive) | -1.33 (inactive) | 2.31 (inactive) | 3.46 (inactive) | 0.541 (inactive) | 0.721 (inactive) | -0.821 | 0.283
O=C(NCC(F)(F)F)[C@@H]1c2ccccc2C(=O)N(Cc2ccc(OC(F)(F)F)cc2)[C@H]1c1ccc(CO)cc1 | 0.0723 | -0.302 | -0.27 | -0.404 | -0.207 | 1.66 | 0.506 (inactive) | 0.941 | -0.54 | 1.01 (inactive) | 1.09 | -1.13 (inactive) | 0.482 (inactive) | -0.504 (inactive) | -0.177 (inactive) | 0.0971 (inactive) | 0.504 (inactive) | 0.632 (inactive) | 1.04 | 0.104
CN(C)CCCCNC(=O)[C@@H]1C[C@@H]2C(=O)N[C@@H](Cc3ccccc3)C(=O)N2[C@@H]1c1cccc(OCCO)c1 | 1.74 | 0.296 | 1.13 | -0.729 | 0.573 | 1.88 | 0.76 (inactive) | -0.0777 | 0.108 | -0.0805 (inactive) | 0.225 | -0.957 (inactive) | 0.977 (inactive) | -2.56 (inactive) | 0.215 (inactive) | -3.29 (inactive) | 2.51 (inactive) | 2.13 (inactive) | 0.588 | 0.109
COCCOC(=O)N1C(=O)[C@@]2(c3cc(C#CCNC(N)=O)ccc31)[C@H](C(=O)N1CCc3cc(OC)c(OC)cc3C1)[C@H]1C(=O)O[C@H](c3ccccc3)[C@H](c3ccccc3)N1[C@@H]2c1ccccc1OCCO | 0.573 | 0.376 | 0.479 | 0.576 | -0.529 | -1.2 | 1.72 (inactive) | -0.502 | -0.98 | -0.286 (inactive) | 0.0874 | 1.11 (inactive) | 0.256 (inactive) | -1.68 (inactive) | 1.54 (inactive) | 0.816 (inactive) | 1.27 (inactive) | 1.29 (inactive) | 0.274 | 0.0578
